The values that follow come from publication PMC9911399, “Two distinct binding modes provide the RNA-binding protein RbFox with extraordinary sequence specificity”.

Positions count from the first letter of the chain named. The full ranking holds about 16,000 sequences; the median of “ka relative to ugcaugu” is about 0.0091, and the highest 2% start at about 0.032. Only a selection was taken, and the highest values are over-represented in it overall.

T1: RBFOX1 RRM (Homo sapiens, UniProt Q9NWB1 109-208)
T1 sequence: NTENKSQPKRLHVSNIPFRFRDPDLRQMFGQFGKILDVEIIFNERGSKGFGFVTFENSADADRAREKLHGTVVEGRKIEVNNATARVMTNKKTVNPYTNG

B1: CCUGGCU (DNA:RNA)
RNA: GGGAGACCGGAAUUCAGAUUGUCCCCUGGCUUUAAAUCCCGUCGUAGCCACCA
DNA 1: CAATCTGAATTCCGGTCTCCC
DNA 2: TGGTGGCTACGACGGGATT
B2: AGGUGAU (DNA:RNA)
RNA: B1 RNA with C25A, C26G, U27G, G28U, C30A
DNA 1: CAATCTGAATTCCGGTCTCCC
DNA 2: TGGTGGCTACGACGGGATT
B3: UUCGAUU (DNA:RNA)
RNA: B1 RNA with C25U, C26U, U27C, G29A, C30U
DNA 1: CAATCTGAATTCCGGTCTCCC
DNA 2: TGGTGGCTACGACGGGATT
B4: GUUUGCU (DNA:RNA)
RNA: B1 RNA with C25G, C26U, G28U
DNA 1: CAATCTGAATTCCGGTCTCCC
DNA 2: TGGTGGCTACGACGGGATT
B5: AACGCCU (DNA:RNA)
RNA: B1 RNA with C25A, C26A, U27C, G29C
DNA 1: CAATCTGAATTCCGGTCTCCC
DNA 2: TGGTGGCTACGACGGGATT
B6: GUAGAGU (DNA:RNA)
RNA: B1 RNA with C25G, C26U, U27A, G29A, C30G
DNA 1: CAATCTGAATTCCGGTCTCCC
DNA 2: TGGTGGCTACGACGGGATT
B7: UGACUGA (DNA:RNA)
RNA: GGGAGACCGGAAUUCAGAUUGUCCUGACUGAUUAAAUCCCGUCGUAGCCACCA
DNA 1: CAATCTGAATTCCGGTCTCCC
DNA 2: TGGTGGCTACGACGGGATT
B8: GCCAGAC (DNA:RNA)
RNA: B1 RNA with C25G, U27C, G28A, C30A, U31C
DNA 1: CAATCTGAATTCCGGTCTCCC
DNA 2: TGGTGGCTACGACGGGATT
B9: GCCUGAC (DNA:RNA)
RNA: B1 RNA with C25G, U27C, G28U, C30A, U31C
DNA 1: CAATCTGAATTCCGGTCTCCC
DNA 2: TGGTGGCTACGACGGGATT
B10: UGACUGC (DNA:RNA)
RNA: B7 RNA with A31C
DNA 1: CAATCTGAATTCCGGTCTCCC
DNA 2: TGGTGGCTACGACGGGATT
B11: UGACUGG (DNA:RNA)
RNA: B7 RNA with A31G
DNA 1: CAATCTGAATTCCGGTCTCCC
DNA 2: TGGTGGCTACGACGGGATT
B12: UGACUGU (DNA:RNA)
RNA: B7 RNA with A31U
DNA 1: CAATCTGAATTCCGGTCTCCC
DNA 2: TGGTGGCTACGACGGGATT
B13: UCCUGAC (DNA:RNA)
RNA: B1 RNA with C25U, U27C, G28U, C30A, U31C
DNA 1: CAATCTGAATTCCGGTCTCCC
DNA 2: TGGTGGCTACGACGGGATT
B14: CUGACUG (DNA:RNA)
RNA: B1 RNA with C26U, U27G, G28A, G29C, C30U, U31G
DNA 1: CAATCTGAATTCCGGTCTCCC
DNA 2: TGGTGGCTACGACGGGATT
B15: UGACUUG (DNA:RNA)
RNA: B7 RNA with G30U, A31G
DNA 1: CAATCTGAATTCCGGTCTCCC
DNA 2: TGGTGGCTACGACGGGATT
B16: GCCUGAA (DNA:RNA)
RNA: B1 RNA with C25G, U27C, G28U, C30A, U31A
DNA 1: CAATCTGAATTCCGGTCTCCC
DNA 2: TGGTGGCTACGACGGGATT
B17: UGACCGU (DNA:RNA)
RNA: B7 RNA with U29C, A31U
DNA 1: CAATCTGAATTCCGGTCTCCC
DNA 2: TGGTGGCTACGACGGGATT
B18: UGCUGAC (DNA:RNA)
RNA: B7 RNA with A27C, C28U, U29G, G30A, A31C
DNA 1: CAATCTGAATTCCGGTCTCCC
DNA 2: TGGTGGCTACGACGGGATT
B19: CGAGAAA (DNA:RNA)
RNA: B7 RNA with U25C, C28G, U29A, G30A
DNA 1: CAATCTGAATTCCGGTCTCCC
DNA 2: TGGTGGCTACGACGGGATT
B20: GAUAUCG (DNA:RNA)
RNA: B1 RNA with C25G, C26A, G28A, G29U, U31G
DNA 1: CAATCTGAATTCCGGTCTCCC
DNA 2: TGGTGGCTACGACGGGATT
B21: GGCGCCU (DNA:RNA)
RNA: B1 RNA with C25G, C26G, U27C, G29C
DNA 1: CAATCTGAATTCCGGTCTCCC
DNA 2: TGGTGGCTACGACGGGATT
B22: UGCCCAG (DNA:RNA)
RNA: B7 RNA with A27C, U29C, G30A, A31G
DNA 1: CAATCTGAATTCCGGTCTCCC
DNA 2: TGGTGGCTACGACGGGATT
B23: UGCGAGG (DNA:RNA)
RNA: B7 RNA with A27C, C28G, U29A, A31G
DNA 1: CAATCTGAATTCCGGTCTCCC
DNA 2: TGGTGGCTACGACGGGATT
B24: GUAGCGU (DNA:RNA)
RNA: B1 RNA with C25G, C26U, U27A, G29C, C30G
DNA 1: CAATCTGAATTCCGGTCTCCC
DNA 2: TGGTGGCTACGACGGGATT
B25: UUUAAGG (DNA:RNA)
RNA: B7 RNA with G26U, A27U, C28A, U29A, A31G
DNA 1: CAATCTGAATTCCGGTCTCCC
DNA 2: TGGTGGCTACGACGGGATT
B26: GUCUUAG (DNA:RNA)
RNA: B7 RNA with U25G, G26U, A27C, C28U, G30A, A31G
DNA 1: CAATCTGAATTCCGGTCTCCC
DNA 2: TGGTGGCTACGACGGGATT
B27: UUCAUGG (DNA:RNA)
RNA: B7 RNA with G26U, A27C, C28A, A31G
DNA 1: CAATCTGAATTCCGGTCTCCC
DNA 2: TGGTGGCTACGACGGGATT
B28: UGAUGCA (DNA:RNA)
RNA: B7 RNA with C28U, U29G, G30C
DNA 1: CAATCTGAATTCCGGTCTCCC
DNA 2: TGGTGGCTACGACGGGATT
B29: UGAUUCA (DNA:RNA)
RNA: B7 RNA with C28U, G30C
DNA 1: CAATCTGAATTCCGGTCTCCC
DNA 2: TGGTGGCTACGACGGGATT
B30: UGCAUGC (DNA:RNA)
RNA: B7 RNA with A27C, C28A, A31C
DNA 1: CAATCTGAATTCCGGTCTCCC
DNA 2: TGGTGGCTACGACGGGATT
B31: UGCAGAA (DNA:RNA)
RNA: B7 RNA with A27C, C28A, U29G, G30A
DNA 1: CAATCTGAATTCCGGTCTCCC
DNA 2: TGGTGGCTACGACGGGATT
B32: UUCAUGC (DNA:RNA)
RNA: B7 RNA with G26U, A27C, C28A, A31C
DNA 1: CAATCTGAATTCCGGTCTCCC
DNA 2: TGGTGGCTACGACGGGATT
B33: UGCAUAA (DNA:RNA)
RNA: B7 RNA with A27C, C28A, G30A
DNA 1: CAATCTGAATTCCGGTCTCCC
DNA 2: TGGTGGCTACGACGGGATT
B34: UGCGUGG (DNA:RNA)
RNA: B7 RNA with A27C, C28G, A31G
DNA 1: CAATCTGAATTCCGGTCTCCC
DNA 2: TGGTGGCTACGACGGGATT
B35: GUCCUGC (DNA:RNA)
RNA: B7 RNA with U25G, G26U, A27C, A31C
DNA 1: CAATCTGAATTCCGGTCTCCC
DNA 2: TGGTGGCTACGACGGGATT
B36: UGCAUGA (DNA:RNA)
RNA: B7 RNA with A27C, C28A
DNA 1: CAATCTGAATTCCGGTCTCCC
DNA 2: TGGTGGCTACGACGGGATT
B37: AGAUGCA (DNA:RNA)
RNA: B7 RNA with U25A, C28U, U29G, G30C
DNA 1: CAATCTGAATTCCGGTCTCCC
DNA 2: TGGTGGCTACGACGGGATT
B38: UGCAUGG (DNA:RNA)
RNA: B7 RNA with A27C, C28A, A31G
DNA 1: CAATCTGAATTCCGGTCTCCC
DNA 2: TGGTGGCTACGACGGGATT

For this assay, the target named is T1, RBFOX1 RRM. Put plainly: EMSA; HiTS-Eq, 1 nM pool, 10 min; buffer printed only for the single-RNA assays: 10 mM Tris pH 7.5, 150 mM NaCl, 3.4 mM EDTA, 0.001% NP-40, 30 C. As to conditions: tags: His6 N-terminal (pET28a); label: 5' 32P. The essentials:
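Relative association constants, normalised to the cognate motif, were derived by comparing read counts of each RNA species with those of the control reaction. The RNA sequenced was the free fraction, separated by 8% native PAGE after a 10 min equilibration in 50 µL of 1 nM 5′-radiolabelled RNA (7 randomized nucleotides) with increasing concentrations of purified wild-type or mutant RbFox RRM.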
Take B1: the binding signal was 0.0127 KA relative to UGCAUGU.
As for B2, the figure is 0.0113 KA relative to UGCAUGU; as for B3, 0.00889 KA relative to UGCAUGU.
To B4 belongs 0.0286 KA relative to UGCAUGU.
B5: the binding signal is 0.00525 KA relative to UGCAUGU.
As for B6, the figure is 0.0112 KA relative to UGCAUGU; as for B7, 0.0256 KA relative to UGCAUGU.
Regarding B8, the binding signal is 0.0114 KA relative to UGCAUGU.
To B9 belongs 0.0331 KA relative to UGCAUGU; to B10, 0.039 KA relative to UGCAUGU.
As for B11, the figure is 0.0284 KA relative to UGCAUGU; as for B12, 0.032 KA relative to UGCAUGU.
As to B13, the binding signal was 0.0129 KA relative to UGCAUGU.
Turning to B14, the binding signal is 0.0302 KA relative to UGCAUGU.
Consider B15, for which the binding signal was 0.0454 KA relative to UGCAUGU.
For the molecule B16, the binding signal was 0.0276 KA relative to UGCAUGU.
To B17 belongs 0.0185 KA relative to UGCAUGU.
Take B18: the binding signal was 0.0249 KA relative to UGCAUGU.
To B19 belongs 0.00724 KA relative to UGCAUGU; to B20, 0.0155 KA relative to UGCAUGU.
Take B21: the binding signal is 0.00816 KA relative to UGCAUGU.
As for B22, the figure is 0.0164 KA relative to UGCAUGU.
To B23 belongs 0.0231 KA relative to UGCAUGU.
For B24, the binding signal was 0.0174 KA relative to UGCAUGU.
To B25 belongs 0.0043 KA relative to UGCAUGU; to B26, 0.0121 KA relative to UGCAUGU.
As for B27, the figure is 0.00704 KA relative to UGCAUGU; as for B28, 0.0332 KA relative to UGCAUGU; as for B29, 0.0154 KA relative to UGCAUGU.
As for B30, the binding signal was 1.02 KA relative to UGCAUGU.
As for B31, the figure is 0.0113 KA relative to UGCAUGU.
As for B32, the figure is 0.0106 KA relative to UGCAUGU; as for B33, 0.00891 KA relative to UGCAUGU; as for B34, 0.0211 KA relative to UGCAUGU.
To B35 belongs 0.0203 KA relative to UGCAUGU; to B36, 0.913 KA relative to UGCAUGU.
Take B37: the binding signal was 0.0164 KA relative to UGCAUGU.
Take B38: the binding signal was 0.965 KA relative to UGCAUGU.
